Data reported in PubChem BioAssay AID488969 (Vanderbilt High Throughput Screening Facility, 2010).
Values joined by “and” are separate entries in the source; they are usually repeats but may differ in a detail not shown here. Equal values may be shown once. The full ranking holds about 110,000 compounds; the median of “z-score” is about -0.1, and the highest 2% start at about 2. The full list was thinned out, with the highest values kept by preference. Active and inactive are the calls of the source.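 How the source made its calls: active means z-score in the third read window above 3 or below -3; inactive means the rest.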

Molecular target: Metabotropic glutamate receptor 8 (Rattus norvegicus) (UniProt P70579)
Sequence (P70579 whole entry, looked up): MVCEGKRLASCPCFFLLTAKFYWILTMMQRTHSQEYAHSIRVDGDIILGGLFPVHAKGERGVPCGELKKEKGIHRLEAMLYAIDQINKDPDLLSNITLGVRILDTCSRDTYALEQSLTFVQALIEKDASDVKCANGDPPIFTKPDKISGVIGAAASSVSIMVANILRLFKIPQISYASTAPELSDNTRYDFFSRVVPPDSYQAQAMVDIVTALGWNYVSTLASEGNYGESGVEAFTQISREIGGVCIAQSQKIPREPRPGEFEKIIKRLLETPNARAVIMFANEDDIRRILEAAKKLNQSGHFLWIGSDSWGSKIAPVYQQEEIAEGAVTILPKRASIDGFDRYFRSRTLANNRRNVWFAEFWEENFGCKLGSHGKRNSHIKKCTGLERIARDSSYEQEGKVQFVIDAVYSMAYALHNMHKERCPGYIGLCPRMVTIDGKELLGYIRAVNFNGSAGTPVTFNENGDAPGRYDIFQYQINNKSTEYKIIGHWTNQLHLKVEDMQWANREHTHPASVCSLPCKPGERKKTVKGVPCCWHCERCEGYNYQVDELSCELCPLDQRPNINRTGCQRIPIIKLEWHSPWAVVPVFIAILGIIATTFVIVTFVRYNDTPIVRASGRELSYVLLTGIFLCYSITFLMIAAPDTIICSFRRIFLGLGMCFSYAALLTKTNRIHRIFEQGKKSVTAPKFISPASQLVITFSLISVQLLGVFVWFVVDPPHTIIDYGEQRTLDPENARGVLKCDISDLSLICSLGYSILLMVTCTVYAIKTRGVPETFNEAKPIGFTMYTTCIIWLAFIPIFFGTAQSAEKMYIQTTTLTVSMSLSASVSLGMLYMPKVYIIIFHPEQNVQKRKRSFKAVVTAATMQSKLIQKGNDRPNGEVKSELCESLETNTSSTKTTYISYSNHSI
Assay: rat mGluR8 modulators via GIRK flux, primary screen, cell-based, thallium flux, HTS (AID 488969)
Settings: HEK293 rat mGluR8, GIRK (G protein-gated inwardly rectifying potassium channel) thallium flux, FluoZin2; at 10 µM; stronger effect = higher value; submaximal glutamate (EC20) added with thallium

| Structure (SMILES) | z-score |
| --- | --- |
| Cc1ccc(-c2[nH]n3c(=O)c4c(nc3c2C)CCCC4)cc1 | 11 (active) |
| CCOc1ccc(CNc2ncnc(N)n2)cc1 | -0.398 |
| C/C(=N\NC(=O)c1cc2c(s1)CCC(C)C2)c1ccncc1 (stereo unspecified) | -0.506 |
| S=C(Nc1ccccc1)Nc1ccc(OCc2ccc(Cl)cc2Cl)cc1 | -0.223 |
| Cc1cccc(OCC(=O)Nc2ccccc2N2CCCCC2)c1 | 0.378 |
| CNC(=O)c1[nH]cnc1C(=O)Nc1ccccc1C | 0.825 |
| COc1cccc(-c2nc(CS(=O)CC(=O)O)c(C)o2)c1 (stereo unspecified) | 0.0172 |
| O=C(Nc1ccc(S(=O)(=O)NCc2ccccc2)cc1)c1ccc(Br)o1 | 0.32 |
| CCc1ccc(-c2nc(CN3CCC(C(=O)NCCc4ccc(OC)c(OC)c4)CC3)c(C)o2)cc1 | 0.471 |
| Cc1cccc(-n2c(C)nc3cc(C(=O)NCc4ccc5c(c4)OCO5)ccc32)c1 | 0.471 |
| Cc1cc2ncn(C(=O)c3c(-c4c(Cl)cccc4Cl)noc3C)c2cc1C | 0.106 |
| Cc1ccc(C)n1-c1ccc(C(=O)NCC2CCCO2)cc1 (stereo unspecified) | -0.25 |
| O=C(c1sc2cc(F)ccc2c1Cl)N1CCN(c2cccc(Cl)c2)CC1 | -0.403 |
| Cc1cccc(N2CCN(C(=O)Cn3cnc4c3c(=O)n(C)c(=O)n4C)CC2)c1C | -0.973 |
| CCCc1cc(=O)[nH]c(SCC(=O)N2N=C(c3ccc(Cl)cc3)CC2c2ccco2)n1 (stereo unspecified) | -0.126 |
| CC(NS(=O)(=O)c1ccc(CCC(=O)NCc2cccnc2)cc1)c1ccccc1 (stereo unspecified) | 0.0386 |
| CCNC(=S)NN(c1ccccc1)c1ccccc1 | 0.837 |
| Cc1ccc(Cl)cc1NC(=S)NCc1cccn1C | 6.81 (active) |
| O=c1c2ccccc2[nH]c(=S)n1CCCN1CCN(C2CCCCC2)CC1 | 10.2 (active) |

| Structure (SMILES) | z-score |
| --- | --- |
| CCc1ccc(C(C)NC(=O)/C=C/c2ccc(Br)cc2)cc1 (stereo unspecified) | -0.0914 |
| c1ccc2sc(C3CCN(Cc4nnnn4Cc4ccc5c(c4)OCO5)CC3)nc2c1 | 0.227 |
| CCn1c(NC(=O)Nc2cccc(C)c2C)cc2sccc21 | 3.12 (active) |
| COC(=O)c1cc(C#N)c(N(C)Cc2ccccc2)nc1C | -0.154 |
| CC1CC(C)CN(c2ncnc3c2cnn3Cc2ccc(Cl)cc2)C1 (stereo unspecified) | -0.714 |
| Cc1ccc(/C=C/S(=O)(=O)N2CCC(C(=O)O)CC2)cc1 | -0.628 |
| Cc1ccc(Cn2c(=N)n(CC(O)COc3ccccc3)c3ccccc32)cc1 (stereo unspecified) | 2.98 |
| CCNc1ccc(S(=O)(=O)N(C)C)cc1NCC(=O)Nc1ccc(F)c(Cl)c1 | 0.204 |
| CCCCOc1ccc(CONS(=O)(=O)c2ccc(NC(C)=O)cc2)cc1Cl | -0.176 |
| CN1CCN(S(=O)(=O)c2ccc(Br)s2)CC1 | -0.0381 |
| CCCCCCCCCOC(=O)C[n+]1csc(CCO)c1C | 0.0302 |
| Cc1ccccc1-n1c(C)nnc1SCc1cc(=O)oc2ccc3ccccc3c12 | 0.0722 |
| Cc1ccc(/C=N/n2c(COc3ccccc3)n[nH]c2=S)s1 | 3.29 (active) |
| Cc1ccc(-c2cc(-c3n[nH]c(=S)o3)c3ccccc3n2)cc1 | 8.6 (active) |
| O=C(COc1ccc(Br)cc1CO)Nc1ccccc1 | -0.336 |
| CCN(CC)CCCn1c(C)cc2c(c1=O)C(c1ccc(OC)c(OC)c1OC)C(C#N)=C(N)O2 (stereo unspecified) | -0.47 |
| COc1ccc(-c2nc(NC(=O)c3ccc(OCC(=O)N4CCOCC4)c(OC)c3)sc2C)cc1 | -0.218 |
| Cc1ccc(-c2cc(C(=O)Nc3ccccc3C)c3ccccc3n2)o1 | 0.279 |
| O=C(O)CC(=O)NC12CC3CC(CC(C3)C1)C2 | -0.251 and -0.244 |

| Structure (SMILES) | z-score |
| --- | --- |
| Cc1cccc(C)c1OCCCN1CCCC1 | 0.0506 |
| O=S(=O)(NCCc1csc(-c2cccnc2)n1)c1ccc2c(c1)OCCO2 | -0.0667 |
| O=C(NC(=S)Nc1ccccc1)c1csnn1 | 12.4 (active) |
| CC(C)CNC(=S)NC(=O)c1ccc(Cl)cc1Cl | 13.8 (active) |
| CC(C1CC1)N(C(=O)NC1CCS(=O)(=O)C1)c1ccccc1 (stereo unspecified) | -0.27 |
| O=c1c2ccccc2nc(CSc2ncnc3nc[nH]c23)n1-c1cccc(C(F)(F)F)c1 | -0.256 |
| CC(C)C[C@H](NC(=O)NCCc1ccc(Cl)cc1)C(=O)O | 2.58 |
| COc1ccc(/C=C2\SC(c3ccc(C)cc3)=NC2=O)cc1OC | -1.87 |
| CCOC(=O)N1CCN(CC(=O)Nc2ccc(C)c(Br)c2)CC1 | -0.241 |
| CCCc1cc(-c2nc(-c3ccc(Cl)cc3)cs2)ccn1 | -0.136 |
| CCOc1ccc(NC(=O)CCC(=O)N/N=C/c2ccc([N+](=O)[O-])s2)cc1 | 2.1 |
| CC(C)(C)C(=O)Nc1cc(NC(=O)C(C)(C)C)cc(C(=O)Nc2cc(C(=O)O)cc(C(=O)O)c2)c1 | 0.00761 |
| CCC(=O)Nc1cccc(NC(=S)NC(=O)c2cccc(C)c2)c1 | 0.23 |
| COc1ccccc1Nc1nnc(SCC(=O)NC(=O)Nc2ccc3c(c2)OCCO3)s1 | -0.138 |
| O=C(O)c1c(F)c(F)cc2ccccc12 | 0.365 |
| Cn1ncc(C#N)c1NC(=O)c1cc(-c2ccccc2Cl)on1 | 0.559 |
| Cc1ccc(-n2[nH]c(C)c(C=Nc3ccc4[nH]c(=O)[nH]c4c3)c2=O)cc1 | -0.443 |
| O=C(CSc1cnc2ccccc2n1)NC1CCCC1 | -0.494 |
